We go through 14 molecules from PubChem BioAssay (NCI).

Among the test systems are HT29 colon; SNB-75 CNS; SNB-19 CNS; U251 CNS; PC-3 prostate; SK-MEL-5 melanoma; UACC-62 melanoma; LOX IMVI melanoma; SK-MEL-28 melanoma; SK-MEL-2 melanoma.
Holding throughout (test): NCI-60 one-dose screen, 48 h (100 = growth as untreated, 0 = no growth, -100 = all killed)
What all share (details): 10 µM

About 83,000 compounds went through this panel and 20% of them were active in at least one assay; those are over-represented in the sample as a whole.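 Method: cells in 96-well plates; compound added at one concentration; 48 h incubation; percent growth measured; values under 10 scored active.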 Unmarked numbers belong to inactive results. Calls of active or inactive are those of the source.

Regarding `C#Cc1ccc(-n2c(/C=C/c3ccc(C(F)(F)F)cc3)nc3ncccc3c2=O)cc1`, the growth in the test on HT29 colon is 0.334% (active); in the test with SNB-75 CNS, 25.7%; in the test on SNB-19 CNS, 68%; in the test with U251 CNS, 39.2%; in the test with PC-3 prostate, 29.4%; in the test with SK-MEL-5 melanoma it was -73.6% (active). Moreover, the growth in the test with UACC-62 melanoma is 17%; with LOX IMVI melanoma, -18% (active); in the test on SK-MEL-28 melanoma, 33.3%; with SK-MEL-2 melanoma, -37.1% (active).

Take `COc1cc(/C=C/C(=O)c2ccc(Cl)cc2)ccc1OS(=O)(=O)c1ccc(C)cc1`: the growth in the test on HT29 colon was 28.5%; in the test with SNB-75 CNS it was 105%; in the test with SNB-19 CNS, 98.5%; with U251 CNS, 83.7%; with PC-3 prostate it was 76.1%; in the test on SK-MEL-5 melanoma, 100%. Also, the growth with UACC-62 melanoma is 79.4%; in the test on LOX IMVI melanoma it was 2.55% (active); in the test on SK-MEL-28 melanoma, 106%; in the test with SK-MEL-2 melanoma, 108%.

Regarding `Cc1cc(Cc2cc(C)c(O)c(C)c2)cc(C)c1O`, the growth was 88.1% in the test with HT29 colon; 48% in the test on SNB-75 CNS; 66.6% in the test with SNB-19 CNS; 49.6% in the test with U251 CNS; 75.1% in the test on PC-3 prostate; 38.9% in the test on SK-MEL-5 melanoma. The growth with UACC-62 melanoma is 53.2%; in the test with LOX IMVI melanoma it was 43.5%; in the test on SK-MEL-28 melanoma, 70%; in the test with SK-MEL-2 melanoma it was 6.12% (active).

Consider `COc1cc(-c2cc(/C=C/C(=O)c3ccc(Cl)c(Cl)c3)[nH]n2)cc(OC)c1OC`, for which the growth was 58.3% in the test on HT29 colon; 75.4% in the test with SNB-75 CNS; 68% in the test with SNB-19 CNS; 43.8% in the test with U251 CNS; 55% in the test on PC-3 prostate; 84.1% with SK-MEL-5 melanoma. Also, the growth in the test on UACC-62 melanoma was 81.6%; in the test on LOX IMVI melanoma it was 29.6%; with SK-MEL-28 melanoma, 96.1%; in the test with SK-MEL-2 melanoma, 86.7%.

As for `CC(=O)/C(=C/c1ccccc1)C(=O)CC(C)C`, the growth is 74.4% in the test on HT29 colon; 91.4% with SNB-75 CNS; 106% in the test with SNB-19 CNS; 63.6% in the test with U251 CNS; 83.7% in the test with PC-3 prostate; 88.1% in the test on SK-MEL-5 melanoma. For the same molecule, the growth in the test with UACC-62 melanoma was 92.4%; with LOX IMVI melanoma, -23% (active); with SK-MEL-28 melanoma it was 95.6%; in the test with SK-MEL-2 melanoma it was 109%.

Regarding `CN(Cc1ccccc1)Cc1ccc([N+](=O)[O-])cc1I`, the growth with HT29 colon was 93.8%; in the test with SNB-75 CNS, 94.7%; in the test on SNB-19 CNS it was 91.6%; in the test with U251 CNS, 89.4%; in the test on PC-3 prostate it was 90.5%; in the test with SK-MEL-5 melanoma, 93.5%. Besides, the growth is 94.2% with UACC-62 melanoma, 102% in the test with LOX IMVI melanoma, 97.1% with SK-MEL-28 melanoma and 95.3% with SK-MEL-2 melanoma.

In the case of `Cc1occc1-c1nnc(SCC(=O)c2ccc(NC(=O)CC(C)C)cc2)o1`, the growth in the test on HT29 colon was 113%; with SNB-75 CNS, 111%; with SNB-19 CNS it was 95.8%; in the test on U251 CNS, 105%; in the test with PC-3 prostate, 100%; in the test on SK-MEL-5 melanoma, 94.9%. In addition, the growth with UACC-62 melanoma was 104%; in the test on LOX IMVI melanoma, 105%; in the test on SK-MEL-28 melanoma, 123%; with SK-MEL-2 melanoma, 90.8%.

For the molecule `COc1ccc(N2C(=O)C3c4[nH]c5ccc(OCc6ccccc6)cc5c4C4CCC(C(C)C)CC4C3C2=O)cc1` (centres undefined), the growth is 89.3% in the test with HT29 colon; 31.3% in the test on SNB-75 CNS; 104% with SNB-19 CNS; 18.8% in the test on U251 CNS; 88.3% with PC-3 prostate; 99.5% in the test with SK-MEL-5 melanoma. For the same molecule, the growth is 94.2% in the test on UACC-62 melanoma, 90.1% in the test on LOX IMVI melanoma and 101% in the test on SK-MEL-2 melanoma.

Turning to `O=C1/C(=C\c2cn(C(=O)c3ccc(Cl)cc3)c3ccccc23)c2ccccc2N1C(=O)c1ccc(Cl)cc1`, the growth in the test with HT29 colon is 70.4%; with SNB-75 CNS, 54.4%; with SNB-19 CNS, 98.2%; in the test on U251 CNS, 74.2%; in the test with PC-3 prostate, 65.7%; with SK-MEL-5 melanoma it was 74.9%. The growth in the test with UACC-62 melanoma was 88.9%; in the test with LOX IMVI melanoma, 67.2%; in the test with SK-MEL-28 melanoma, 103%; in the test with SK-MEL-2 melanoma it was 49.8%.

For the molecule `O=C(c1ccc(Cl)cc1Cl)N1CCOCC1`, the growth in the test with HT29 colon was 105%; in the test with SNB-75 CNS it was 81.8%; with SNB-19 CNS, 103%; in the test on U251 CNS, 105%; in the test on PC-3 prostate, 96.4%; with SK-MEL-5 melanoma, 96.3%. Besides, the growth in the test with UACC-62 melanoma is 101%; with LOX IMVI melanoma it was 96.8%; in the test with SK-MEL-28 melanoma, 110%; with SK-MEL-2 melanoma it was 96.5%.

Consider `Cc1ccc(NC(=O)Nc2cccnc2)cc1NC(=O)Nc1cccnc1`, for which the growth in the test with HT29 colon was 89.6%; in the test on SNB-75 CNS, 95.9%; with SNB-19 CNS, 94%; with U251 CNS it was 79%; in the test on PC-3 prostate, 43.4%; in the test with SK-MEL-5 melanoma, 64.3%. The growth in the test on UACC-62 melanoma was 75.7%; with LOX IMVI melanoma it was 96.6%; with SK-MEL-28 melanoma, 98.8%; in the test with SK-MEL-2 melanoma, 83%.

Consider `Cc1nc2oc3ccccc3c(=O)c2cc1C(=O)NCc1ccccc1`, for which the growth is 94.1% with HT29 colon; 80.9% in the test on SNB-75 CNS; 84.9% in the test on SNB-19 CNS; 64.7% in the test with U251 CNS; 90.9% in the test with PC-3 prostate; 81% in the test on SK-MEL-5 melanoma. For the same molecule, the growth in the test with UACC-62 melanoma is 31.1%; in the test on LOX IMVI melanoma, 55.9%; in the test with SK-MEL-28 melanoma, 78.5%; in the test on SK-MEL-2 melanoma, 9.34% (active).

Consider `Clc1ccc(Nc2ccnc(NCCCNc3ccnc4cc(Cl)ccc34)n2)cc1`, for which the growth is -69.3% (active) in the test with HT29 colon; -89.2% (active) in the test on SNB-75 CNS; 4.15% (active) with SNB-19 CNS; -93.2% (active) in the test with U251 CNS; -27.5% (active) in the test with PC-3 prostate; -100% (active) with SK-MEL-5 melanoma. Also, the growth in the test with UACC-62 melanoma is -90.5% (active); with LOX IMVI melanoma it was -77.5% (active); with SK-MEL-28 melanoma, -92.1% (active); with SK-MEL-2 melanoma it was -91% (active).

With `CCCCCCCCCCCCCC[n+]1ccc(C(N)=O)cc1`, the growth is -28.2% (active) in the test on HT29 colon; -24.8% (active) in the test on SNB-75 CNS; -58.5% (active) in the test on SNB-19 CNS; -100% (active) in the test on U251 CNS; -23.3% (active) with PC-3 prostate; -82.8% (active) in the test with SK-MEL-5 melanoma. The growth in the test on UACC-62 melanoma is 0.667% (active); in the test with LOX IMVI melanoma it was -48.9% (active); in the test with SK-MEL-28 melanoma it was 43.3%; with SK-MEL-2 melanoma, -32.4% (active).
